Source: PubChem BioAssay (National Center for Advancing Translational Sciences (NCATS))
Cruzain inh Det: inhibitors of Trypanosoma cruzi cruzain with detergent; P25779; purified cruzain, Z-FR-AMC fluorescence, 0.01% Triton; Potency, µM, for the others: max response, negative = inhibition, actives largely listed as inhibitors; 200,000 compounds, 0.43% hits;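 also: plate controls were neutral wells for no effect and buffer without enzyme for full effect; nearly all actives have a fitted effect of over 40% in size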
Target sequence (P25779 123-467 limits assumed): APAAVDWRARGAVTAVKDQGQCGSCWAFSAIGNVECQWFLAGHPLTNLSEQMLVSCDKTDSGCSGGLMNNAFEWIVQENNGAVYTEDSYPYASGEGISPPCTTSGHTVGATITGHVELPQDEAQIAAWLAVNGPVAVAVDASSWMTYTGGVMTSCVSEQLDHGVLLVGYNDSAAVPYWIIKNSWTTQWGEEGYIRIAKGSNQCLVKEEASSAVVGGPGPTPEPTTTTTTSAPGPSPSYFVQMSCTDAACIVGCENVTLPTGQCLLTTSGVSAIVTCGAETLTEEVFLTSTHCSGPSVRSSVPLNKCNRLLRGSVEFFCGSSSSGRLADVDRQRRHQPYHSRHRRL
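In this qHTS format, compounds are incubated with 1.5 nM cruzain for 15 min at room temperature before 2 uM Z-FR-AMC is added. Release of AMC is followed at 360/450 nm, and progress is taken as the 60 s fluorescence difference.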
NS1 function inh: inhibitors of influenza NS1 protein function; Potency, µM (doses to about 46.1 µM), inactives show top-dose activity, positive = more growth; 270,000 compounds, 0.4% hits; AID 2326; calls by dose curve; also: actives are rising curves; nearly all actives have a fitted effect of over 50% in size
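S. cerevisiae expressing influenza A NS1, grown in glucose, washed, then diluted 1:100 into pH 6.0 -URA galactose medium with 23 nl compound. Growth recovery read as OD600; NS1-free strain serves as control.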
Cruzain noTriton: blocks cruzain activity in detergent-free assay | P25779 | purified cruzain, Z-FR-AMC fluorescence, no detergent | Potency, µM, inactives show max response, negative = inhibition, most hits filed as inhibitors | 200,000 compounds, 2.3% hits | AID 1476;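 also: plate controls were enzyme without inhibitor for no effect and buffer without enzyme for full effect; nearly all actives have a fitted effect of over 40% in size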
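Purified cruzain at 1.5 nM, pre-incubated 15 min with compound at room temperature in 100 mM sodium acetate pH 5.5, 5 mM DTT, 0.00005% Triton X-100. Reaction started with 2 uM Z-FR-AMC; AMC fluorescence increase over 60 s gives rate.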
* = called active by the depositor. This is one part of a sample in which hits are shown more often than they occur. Unless noted, calls follow the shape of the dose curve; as a rule, active = well fitted curve in the direction sought with a large enough effect; inconclusive = small, poorly fitted or top-dose-only effect, or another doubt; inactive = no such curve, though single readings can be large; an effect the other way counts as inactive or inconclusive. Potency is read from the fitted curve at half-maximal effect.

`Nc1ccc(S(=O)(=O)Nc2nccc(/C=C/c3ccc(Cl)cc3)n2)cc1` gave NS1 function inh -4.1%.
O=C(Cc1ccc(Cl)cc1)Nc1ccc(S(=O)(=O)N2CCOCC2)cc1 was read as NS1 function inh -3.7%.
Screening COc1cc(OC)c(NC(=O)N2CCc3c([nH]c4ccccc34)C2c2ccccc2F)cc1Cl (stereo unspecified) returned Cruzain inh Det -3.5% and Cruzain noTriton 15.8µM*.
For CN(C)Cc1nnnn1-c1cccc(-n2nnnc2CN(C)C)c1 the results were NS1 function inh -2.6%.
For O=[N+]([O-])c1cc2c(c(CSc3nnc(Nc4ccccc4)s3)c1)OCOC2 the results were Cruzain inh Det -0.8%, NS1 function inh 9.0% and Cruzain noTriton inconclusive.
For CSc1nnc(-c2ccco2)c(-c2ccco2)n1 the results were Cruzain inh Det 14.1µM*, NS1 function inh 9.2% and Cruzain noTriton 12.6µM*.
Screening COc1cc(/C=N/NC(=O)C(=O)/C=C2\NC3(CCCC3)Cc3ccccc32)ccc1O returned Cruzain inh Det -7.6%, NS1 function inh 4.7% and Cruzain noTriton -1.9%.
Screening O=C(Nc1ccc(-c2csc(Nc3ccccc3)n2)cc1)c1ccccc1 returned NS1 function inh 3.7%.
CCOc1ccccc1NC(=O)C1CCN(S(=O)(=O)c2ccc3[nH]c4c(c3c2)CCCCC4)CC1 was read as Cruzain inh Det -1.6% and Cruzain noTriton 12.6µM*.
Screening O=C(Nc1ncc(Cc2ccc(C(F)(F)F)cc2)s1)c1ccc(-c2cccc([N+](=O)[O-])c2)o1 returned Cruzain inh Det -2.5%, NS1 function inh 20.0% and Cruzain noTriton 12.6µM*.
For Cc1ccc(NC(=O)c2c(Nc3ccccc3C)sc(C(=O)c3ccccc3)c2N)cc1 the results were Cruzain inh Det -1.4% and Cruzain noTriton 6.31µM*.
Screening COc1cccc(Nc2ncc3ncc(=O)n(Cc4cccs4)c3n2)c1 returned Cruzain inh Det -1.9% and Cruzain noTriton 1.5%.
Screening O=[N+]([O-])c1ccccc1N/N=C\c1ccccc1Cl returned Cruzain inh Det -2.5%, NS1 function inh 2.9% and Cruzain noTriton 20µM*.
COc1ccc(C)cc1S(=O)(=O)Nc1ccc(F)cc1 was read as Cruzain inh Det -1.7%, NS1 function inh -5.2% and Cruzain noTriton -2.8%.
`CCCN(CCC)c1c([N+](=O)[O-])cc(C(F)(F)F)cc1[N+](=O)[O-]` gave Cruzain inh Det -0.4% and Cruzain noTriton -7.2%.
Screening COc1ccc(NC(=O)CN2CCN(c3nc(-c4ccc(F)cc4)cs3)CC2)c(OC)c1 returned NS1 function inh 16.9%.
Cc1ccc(-n2ncc(C(=O)NC3CCCC3)c2C2CCN(C(=O)OC(C)(C)C)CC2)c(C)c1 was read as Cruzain inh Det -7.3% and Cruzain noTriton 27.4%.
`NS(=O)(=O)c1ccc(CCN2C(=O)/C(=C\c3ccc(Cl)cc3)SC2=S)cc1` gave Cruzain inh Det -2.0%, NS1 function inh 9.2% and Cruzain noTriton 25.1µM*.
Screening COCCN1C(=O)C(CC(=O)Nc2ccc(C(=O)O)cc2)SC1=Nc1ccccc1 (stereo unspecified) returned Cruzain inh Det 0.2%, NS1 function inh 0.1% and Cruzain noTriton 0.3%.
For O=C(COC(=O)c1cccs1)Nc1nc(-c2ccccc2)cs1 the results were Cruzain inh Det -0.3%, NS1 function inh 5.0% and Cruzain noTriton 10µM*.
`COC(=O)c1ccc(=O)n(CC(=O)c2ccc(Cl)cc2)c1` gave NS1 function inh -1.8%.
O=[N+]([O-])c1ccc(N/N=C/c2cn(Cc3ccc(F)cc3)c3ccccc23)nc1 was read as Cruzain inh Det -9.3%, NS1 function inh -3.0% and Cruzain noTriton 7.94µM*.
For CN(C)c1ccc(/C=C/C=C2/SC(=S)N(c3ccccc3)C2=O)cc1 the results were Cruzain inh Det -2.9% and Cruzain noTriton 7.94µM*.
Cc1ccc(NC(=O)Cc2nnc(SCC(=O)c3ccc(Br)cc3)n2C)cc1Cl was read as Cruzain inh Det 6.6%, NS1 function inh 5.1% and Cruzain noTriton 12.6µM*.
For Cc1ccc(S(=O)(=O)c2nnn3c2nc(NCCc2ccccc2)c2sccc23)cc1 the results were Cruzain inh Det 0.0% and Cruzain noTriton 0.3%.
Screening COc1ccc(-c2nc3cnc(N4CCOCC4)nc3n(C3CC3)c2=O)cc1 returned Cruzain inh Det 4.1% and Cruzain noTriton -1.1%.
`O=C(CSc1ccc2ccccc2c1)Nc1nc2ccccc2[nH]1` gave Cruzain inh Det -1.2%, NS1 function inh 12.1% and Cruzain noTriton 15.8µM*.
`Fc1ccc(COc2ccc(Cl)cc2/C=N/Nc2nc(N3CCCC3)nc(N3CCCC3)n2)cc1` gave Cruzain inh Det -1.7%, NS1 function inh 4.9% and Cruzain noTriton 5.01µM*.
Cc1ccc(-c2noc(CCC(=O)Nc3ccc(C)cn3)n2)cc1 was read as Cruzain inh Det 0.5%, NS1 function inh 2.9% and Cruzain noTriton 25.1µM*.
For CC(=O)Nc1cccc(-c2nnc3c4ccccc4c(C)nn23)c1 the results were NS1 function inh -0.8%.
CCCC(=O)Nc1ccc(Nc2ccccc2)cc1 was read as Cruzain inh Det -4.0%, NS1 function inh -20.4% and Cruzain noTriton 13.0%.
COc1cc(C)c(S(=O)(=O)n2c([N+](=O)[O-])cnc2C)cc1C was read as NS1 function inh 4.5%.
CS(=O)(=O)c1ccc2nc(NC(=O)Nc3cccc(Cl)c3)sc2c1 was read as Cruzain inh Det -2.5%, NS1 function inh 26.9% and Cruzain noTriton inconclusive.
Screening Cc1cc(NC(=O)Cn2nc(C)n3cccc3c2=O)ccc1Br returned Cruzain inh Det -3.3% and Cruzain noTriton inconclusive.
`C/C=C\C(=O)Nc1cccc(C2=NOC3(C2)C[C@@H](C(N)=O)N(C(=O)c2ccccc2)C3)c1` (stereo partly specified) gave NS1 function inh -2.1%.
`NC(=O)[C@@H]1CCCN1Cc1nc(-c2ccc(C(F)(F)F)cc2)no1` gave NS1 function inh 2.8%.
For COc1ccc(/C=N/NC(=O)c2cccc([N+](=O)[O-])c2)cc1OC(=O)c1ccc(C)cc1 the results were Cruzain inh Det 7.6%, NS1 function inh -6.5% and Cruzain noTriton -20.1%.
Cc1ccc(NC(=O)COC(=O)C(CC(C)C)N2C(=O)C3CC=CCC3C2=O)c(C)c1 (stereo unspecified) was read as Cruzain inh Det 25.1µM*, NS1 function inh -3.0% and Cruzain noTriton 8.5%.
For O=C(CN1C(=O)S/C(=C\c2ccc(-c3cc(C(=O)O)ccc3Cl)o2)C1=O)Nc1ccc2c(c1)OCO2 the results were NS1 function inh 26.2%.
Cc1nn2c(SCC(=O)c3cccs3)cc(C(C)(C)C)nc2c1-c1ccccc1 was read as Cruzain inh Det -4.8%, NS1 function inh 12.4% and Cruzain noTriton -6.3%.
For Cc1ccc(S(=O)(=O)NNC(=S)Nc2cccc(F)c2)cc1 the results were NS1 function inh -10.7%.
Screening CC(C(=O)NCCc1ccccc1)N1c2cccc3cccc(c23)S1(=O)=O (stereo unspecified) returned NS1 function inh 0.8%.
